{
  "source": "PubChem BioAssay (NCATS)",
  "key": {"[1]": {"test": "AP1 Signaling Pathway (AID 357); further: on the % scale 0 is the no-effect control and ±100 the full control effect", "settings": "ME-180 AP-1-bla reporter, EGF-induced, beta-lactamase ratio, 5 h", "procedure,_shortened": "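Cells are seeded overnight, exposed to compound titrations and an EC50 level of EGF for 5 hours at 37 °C, then loaded with CCF4 dye for 2.5 hours. Beta-lactamase activity under the AP-1 element is read as a blue/green ratio.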"}, "[2]": {"molecular_target": "Cytochrome P450 1A2 (Homo sapiens) (UniProt P05177)", "sequence (P05177 whole entry, looked up)": "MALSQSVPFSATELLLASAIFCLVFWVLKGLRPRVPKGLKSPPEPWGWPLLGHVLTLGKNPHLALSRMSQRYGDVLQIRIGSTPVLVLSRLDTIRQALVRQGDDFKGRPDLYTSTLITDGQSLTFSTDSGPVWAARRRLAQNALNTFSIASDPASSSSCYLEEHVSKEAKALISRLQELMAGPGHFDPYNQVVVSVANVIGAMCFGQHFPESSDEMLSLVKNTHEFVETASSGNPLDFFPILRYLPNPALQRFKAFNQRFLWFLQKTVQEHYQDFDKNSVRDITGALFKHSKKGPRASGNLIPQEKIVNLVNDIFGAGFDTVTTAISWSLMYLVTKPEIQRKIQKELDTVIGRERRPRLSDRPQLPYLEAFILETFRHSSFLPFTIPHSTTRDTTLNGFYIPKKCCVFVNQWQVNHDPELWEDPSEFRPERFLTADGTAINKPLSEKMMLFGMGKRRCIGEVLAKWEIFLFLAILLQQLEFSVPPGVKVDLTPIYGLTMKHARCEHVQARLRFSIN", "test": "p450-cyp1a2 (AID 410; calls by dose curve; further: potency means the concentration at half of the fitted maximal effect;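 on activity change, negative = inhibition: -100% = full effect of reference inhibitor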)", "settings": "recombinant CYP1A2, luciferin-ME demethylation, luminescence; series mostly up to 57 µM", "procedure,_shortened": "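Read-out is luminescence from luciferin produced by CYP1A2 demethylation of Luciferin-ME (100uM, at Km). Detection reagent stopped the 60 min NADPH-dependent reaction; signals were normalized to 57 uM furafylline.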"}, "[3]": {"test": "NFAT Signaling Pathway (AID 444);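 further: carbachol stimulus at about its EC50 of 1 µM final; on the % scale 0 is the no-effect control and ±100 the full control effect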", "settings": "Jurkat NFAT-bla M1, carbachol, beta-lactamase ratio, 5 h", "procedure,_shortened": "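Jurkat cells with NFAT-driven β-lactamase reporter and co-expressed M1 receptor, stimulated with carbachol (final 1 uM, ~EC50), compound titration, 5 h at 37 °C. CCF4 loaded 1 h at RT; 460/530 nm ratio gave %activity and AC50.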"}, "[4]": {"test": "Cell Viability - BJ (AID 421; calls by dose curve;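 further: potency means the concentration at half of the fitted maximal effect; cells exposed to compound for 40 hours at 37 °C before readout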)", "settings": "BJ fibroblast viability, qHTS", "procedure,_shortened": "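Normal human BJ foreskin fibroblasts, 1500/well in complete medium, treated 40 hr at 37 °C. Cellular ATP by CellTiter-Glo luminescence; normalized to DMSO and 100 uM tamoxifen, AC50 from Hill fit.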"}, "[5]": {"test": "Cell Viability - Jurkat (AID 426;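 active means dose-dependent loss of cell ATP signal giving a full or clear fitted curve, ranked by lower potency value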; further: potency means the concentration at half of the fitted maximal effect)", "settings": "qHTS", "procedure,_shortened": "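Cytotoxicity was scored as loss of cellular ATP, measured by luciferase-based luminescence, in Jurkat clone E6-1 cells after 40 h compound treatment; tamoxifen and doxorubicin served as positive controls.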"}, "[6]": {"test": "Cell Viability - Hek293 (AID 427;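 active means compounds whose dose-response curve shows a full or clear partial loss of cell viability, called from curve shape rather than a numeric limit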;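 further: potency means the concentration at half of the fitted maximal effect; cells exposed to compound for 40 hours at 37 °C before reading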)", "settings": "qHTS", "procedure,_shortened": "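HEK293 cells in complete medium were exposed to compound for 40 hr at 37 °C, then cellular ATP was read by CellTiter-Glo luminescence. Data were normalized to DMSO (basal) and 100 uM tamoxifen (100% inhibition), and AC50 came from Hill fits.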"}, "[7]": {"test": "Cell Viability - HepG2 (AID 433; calls by dose curve; further: potency means the concentration at half of the fitted maximal effect)", "settings": "qHTS", "procedure,_shortened": "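ATP luminescence (CellTiter-Glo) after 40 h compound exposure, 37 °C, HepG2, 1500 cells/well, complete medium. Normalized: DMSO = basal, 100 uM tamoxifen = 100% inhibition. AC50 via standard Hill equation.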"}, "[8]": {"test": "Cell Viability - MRC5 (AID 434; calls by dose curve;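 further: potency means the concentration at half of the fitted maximal effect; potency reflects cytotoxicity seen as loss of intracellular ATP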)", "settings": "MRC5 lung fibroblast viability, qHTS", "procedure,_shortened": "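ATP luminescence read-out (CellTiter-Glo, 20 min RT) after 40 hr, 37 °C compound exposure of 1500 MRC5 cells/well. Data normalized to DMSO (basal) and 100 uM tamoxifen (100% inhibition); AC50 from standard Hill equation.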"}, "[9]": {"test": "Cell Viability - SK-N-SH (AID 435; calls by dose curve; further: potency means the concentration at half of the fitted maximal effect)", "settings": "SK-N-SH neuroblastoma cell viability qHTS", "procedure,_shortened": "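CellTiter-Glo ATP luminescence, 20 min RT read; cells pre-plated 5 hr, compound 40 hr at 37 °C, 1500 cells/well, complete medium. Normalized DMSO = 0, 100 uM tamoxifen = 100% inhibition; Hill-fit AC50.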"}},
  "note": "Several values for one entry are separate records, joined by “and”; a condition that tells them apart may be missing. Equal values may be shown once. Records with an inconclusive call do not appear. A structure can be active in one record and inactive in another. Activity calls are given as the source filed them. Unless noted, the call rests on the fitted dose curve; in most records, active means well fitted curve in either direction with a large enough effect (not every such curve was filed as active); inconclusive means small, poorly fitted or top-dose-only effect, or another doubt; inactive means flat fitted curve, though single readings scatter.",
  "data": [
    {"smiles": "O=C(O)CN(CCN(CC(=O)O)CC(=O)O)CCN(CC(=O)O)CC(=O)O", "values": [
      {"measurement": "activity change, negative = inhibition", "setting": "[1]; at 17.2 µM (top of the series)", "value": "-3.91% (inactive)"},
      {"measurement": "activity change, negative = inhibition", "setting": "[1]; at 38 µM (top of the series)", "value": "10% (inactive)"},
      {"measurement": "Potency", "setting": "[2]", "value": "inactive"},
      {"measurement": "activity change, negative = inhibition", "setting": "[3]; at 17.2 µM (top of the series)", "value": "-4.47% (inactive)"},
      {"measurement": "activity change, negative = inhibition", "setting": "[3]; at 38 µM (top of the series)", "value": "2.2% (inactive)"}
    ]},
    {"smiles": "O=C1CC2(CCCC2)CC(=O)N1CCCCN1CCN(c2ncccn2)CC1", "values": [
      {"measurement": "activity change, negative = inhibition", "setting": "[1]; at 17.2 µM (top of the series)", "value": "-0.287% (inactive)"},
      {"measurement": "activity change, negative = inhibition", "setting": "[1]; at 38 µM (top of the series)", "value": "-2.42% (inactive)"},
      {"measurement": "activity change, negative = inhibition", "setting": "[3]; at 17.2 µM (top of the series)", "value": "-9.19% (inactive)"}
    ]},
    {"smiles": "CN(C)CCCN1c2ccccc2Sc2ccc(C(F)(F)F)cc21", "values": [
      {"measurement": "Potency", "setting": "[2]", "value": "1.58 µM (active) and 794 nM (active)"},
      {"measurement": "activity change, negative = inhibition", "setting": "[3]; at 17.2 µM (top of the series)", "value": "-88.2% (active)"}
    ]},
    {"smiles": "Cc1nc2c([nH]1)c(=O)n(C)c(=O)n2Cc1ccco1", "values": [
      {"measurement": "activity change, negative = inhibition", "setting": "[1]; at 38 µM (top of the series)", "value": "-6.02% (inactive)"},
      {"measurement": "activity change, negative = inhibition", "setting": "[3]; at 38 µM (top of the series)", "value": "-9.82% (inactive)"}
    ]},
    {"smiles": "C[N+](C)(C)CCOC(=O)CCC(=O)OCC[N+](C)(C)C", "values": [
      {"measurement": "activity change, negative = inhibition", "setting": "[1]; at 38 µM (top of the series)", "value": "-1.57% (inactive)"},
      {"measurement": "Potency", "setting": "[2]", "value": "inactive"},
      {"measurement": "activity change, negative = inhibition", "setting": "[3]; at 38 µM (top of the series)", "value": "1.62% (inactive)"}
    ]},
    {"smiles": "C=CCc1ccccc1OCC(O)CNC(C)C", "note": "(stereo unspecified)", "values": [
      {"measurement": "activity change, negative = inhibition", "setting": "[1]; at 17.2 µM (top of the series)", "value": "12.6% (inactive)"},
      {"measurement": "activity change, negative = inhibition", "setting": "[3]; at 17.2 µM (top of the series)", "value": "5.58% (inactive)"}
    ]},
    {"smiles": "CC1=C(C)C(=O)C(CCCCC#CCCCC#CCO)=C(C)C1=O", "values": [
      {"measurement": "Potency", "setting": "[2]", "value": "501 nM (active)"}
    ]},
    {"smiles": "NC(=Nc1ccccc1)Nc1ccccc1", "values": [
      {"measurement": "Potency", "setting": "[4]", "value": "> 92 µM (inactive)"},
      {"measurement": "Potency", "setting": "[5]", "value": "> 92 µM (inactive)"},
      {"measurement": "Potency", "setting": "[6]", "value": "> 92 µM (inactive)"},
      {"measurement": "Potency", "setting": "[7]", "value": "> 92 µM (inactive)"},
      {"measurement": "Potency", "setting": "[8]", "value": "> 92 µM (inactive)"},
      {"measurement": "Potency", "setting": "[9]", "value": "> 92 µM (inactive)"}
    ]},
    {"smiles": "CN(C)CCCN1c2ccccc2Sc2ccccc21", "values": [
      {"measurement": "activity change, negative = inhibition", "setting": "[3]; at 38 µM (top of the series)", "value": "-83.6% (active)"}
    ]},
    {"smiles": "CC(=O)OCC1=C(C(=O)O)N2C(=O)[C@@H](NC(=O)Cc3cccs3)[C@H]2SC1", "values": [
      {"measurement": "activity change, negative = inhibition", "setting": "[1]; at 17.2 µM (top of the series)", "value": "-3.26% (inactive)"},
      {"measurement": "activity change, negative = inhibition", "setting": "[3]; at 17.2 µM (top of the series)", "value": "0.294% (inactive)"}
    ]},
    {"smiles": "OC(CCN1CCCCC1)(c1ccccc1)C1CCCCC1", "note": "(stereo unspecified)", "values": [
      {"measurement": "activity change, negative = inhibition", "setting": "[1]; at 17.2 µM (top of the series)", "value": "5.32% (inactive)"},
      {"measurement": "activity change, negative = inhibition", "setting": "[3]; at 17.2 µM (top of the series)", "value": "-77.3% (active)"}
    ]},
    {"smiles": "CN(C)CCN(Cc1cccs1)c1ccccn1", "values": [
      {"measurement": "Potency", "setting": "[2]", "value": "inactive and 12.6 µM (active)"}
    ]},
    {"smiles": "O=C(CCCN1CCC(O)(c2cccc(C(F)(F)F)c2)CC1)c1ccc(F)cc1", "values": [
      {"measurement": "activity change, negative = inhibition", "setting": "[1]; at 38 µM (top of the series)", "value": "14.4% (inactive)"},
      {"measurement": "Potency", "setting": "[2]", "value": "inactive"},
      {"measurement": "activity change, negative = inhibition", "setting": "[3]; at 38 µM (top of the series)", "value": "-2.13% (inactive)"}
    ]},
    {"smiles": "O=c1[nH]c(=O)n([C@H]2C[C@H](O)[C@@H](CO)O2)cc1Br", "values": [
      {"measurement": "Potency", "setting": "[4]", "value": "> 92 µM (inactive)"},
      {"measurement": "Potency", "setting": "[6]", "value": "> 92 µM (inactive)"},
      {"measurement": "Potency", "setting": "[7]", "value": "> 92 µM (inactive)"},
      {"measurement": "Potency", "setting": "[8]", "value": "> 92 µM (inactive)"},
      {"measurement": "Potency", "setting": "[9]", "value": "> 92 µM (inactive)"}
    ]},
    {"smiles": "CCC(=O)c1ccc2c(c1)N(CCCN(C)C)c1ccccc1S2", "values": [
      {"measurement": "Potency", "setting": "[2]", "value": "631 nM (active)"}
    ]},
    {"smiles": "COc1ccc(CN(CCN(C)C)c2ccccn2)cc1", "values": [
      {"measurement": "Potency", "setting": "[2]", "value": "inactive"},
      {"measurement": "Potency", "setting": "[4]", "value": "> 92 µM (inactive)"},
      {"measurement": "Potency", "setting": "[5]", "value": "> 92 µM (inactive)"},
      {"measurement": "Potency", "setting": "[6]", "value": "> 92 µM (inactive)"},
      {"measurement": "Potency", "setting": "[7]", "value": "> 92 µM (inactive)"},
      {"measurement": "Potency", "setting": "[8]", "value": "> 92 µM (inactive)"},
      {"measurement": "Potency", "setting": "[9]", "value": "> 92 µM (inactive)"},
      {"measurement": "activity change, negative = inhibition", "setting": "[3]; at 17.2 µM (top of the series)", "value": "-25.9% (inactive) and -22.5% (inactive)"},
      {"measurement": "activity change, negative = inhibition", "setting": "[3]; at 38 µM (top of the series)", "value": "-21.9% (inactive)"}
    ]},
    {"smiles": "COc1cc2c(cc1OC)-c1cc(=Nc3c(C)cc(C)cc3C)n(C)c(=O)n1CC2", "values": [
      {"measurement": "activity change, negative = inhibition", "setting": "[1]; at 38 µM (top of the series)", "value": "-25.7% (inactive)"},
      {"measurement": "Potency", "setting": "[2]", "value": "inactive"},
      {"measurement": "activity change, negative = inhibition", "setting": "[3]; at 38 µM (top of the series)", "value": "-16.6% (inactive)"}
    ]}
  ]
}
